In PubChem BioAssay (Tox21):
Unmarked numbers belong to inactive results. Calls of active or inactive are those of the source. Calls follow the shape of the full dose curve.

The compounds below were run against Thyrotropin-releasing hormone receptor (Homo sapiens) (UniProt P34981) (assay: qHTS assay to identify small molecule agonists of the thyrotropin-releasing hormone receptor (TRHR) signaling pathway (AID 1346891;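 also: HEK293 cells expressing TRHR with calcium dye readout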)). Settings: TRHR-HEK293 calcium fluorescence, agonist mode; series mostly up to 57.6 µM; activation: at the top concentration.
Excerpt: National Center for Advancing Translational Sciences [NCATS] NIH Chemical Genomics Center [NCGC] U.S. Environmental Protection Agency [EPA] National Institutes of Environmental Health Sciences [NIEHS] National Toxicology Program [NTP] Assay overview: Thyrotropin-releasing hormone (TRH) receptor (TRHR) is a G-protein-coupled receptor which binds the tripeptide thyrotropin releasing hormone. TRHR is found in the brain and, when bound by TRH, acts (through phospholipase C) to increase intracellular inositol trisphosphate. It plays a crucial role in the anterior pituitary where it controls the synthesis and secretion of thyroid stimulating hormone and prolactin. The TRHR-Hek293 assay is a cell-based assay, and it has the potential to screen G protein-coupled receptors. A compound/drug can either activate (agonist) or suppress (antagonist) GPCRs that can be monitored by levels of intracellular calcium. Using this assay, the Tox21 10K compound library was screened to identify potential TRHR agonists.
Assay Protocol Summary: The TRHR-Hek293 cells were dispensed at 1500cells/4uL/well in 1536-well black-clear bottom plates using a Multidrop dispenser. After the assay plates were incubated at a 37 C/5% CO2 incubator for 18 hours, 4 uL of Dye-Loading Solution was added to each well. The plates were incubated at 37 C for 2 hours. For agonist mode, 23 nL of compounds dissolved in DMSO, positive controls or DMSO only was transferred to the assay plate by a pin tool. The fluorescence intensity in the plates was measured using FDSS 7000EX kinetic plate reader for 3 min at 1 sec intervals. Each test compound was measured at 15 concentrations and in triplicates.
% is scaled to controls: 0 for no effect and ±100 for the full control effect.

Thyrotropin-releasing hormone receptor (Homo sapiens), sequence (P34981 whole entry, looked up): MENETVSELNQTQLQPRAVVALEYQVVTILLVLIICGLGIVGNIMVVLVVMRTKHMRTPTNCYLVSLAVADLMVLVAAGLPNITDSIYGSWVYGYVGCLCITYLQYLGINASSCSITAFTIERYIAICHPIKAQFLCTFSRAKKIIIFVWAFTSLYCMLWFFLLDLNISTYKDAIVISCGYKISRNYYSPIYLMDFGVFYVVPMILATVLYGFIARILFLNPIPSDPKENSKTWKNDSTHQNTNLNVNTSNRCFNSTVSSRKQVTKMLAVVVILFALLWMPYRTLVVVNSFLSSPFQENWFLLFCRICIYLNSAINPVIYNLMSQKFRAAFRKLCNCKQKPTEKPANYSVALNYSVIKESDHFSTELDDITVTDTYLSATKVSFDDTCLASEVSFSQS

| Compound | activation | Potency |
| --- | --- | --- |
| CCN(CC)CCOC(=O)C1(C2CCCCC2)CCCCC1 | -1.03% [at 26.5 µM] | – |
| CCN(CC)CCNc1ccc(CO)c2sc3ccccc3c(=O)c12 | 0.029% [at 26.5 µM] | – |
| CC(=O)O[C@@H]1C[C@@H]2CC[C@@]1(C)C2(C)C | 0.0908% | – |
| CCN(CC)c1cccc(C)c1 | 0.316% | – |
| Cc1ccc(N)cc1O | -0.651% | – |
| CC(C)=CCCC(C)CCOC(=O)C(C)C (stereo not given) | -0.612% | – |
| O=C1C=CC(=O)N1c1ccccc1 | 12.4% | – |
| CC(C)(c1cc(Br)c(O)c(Br)c1)c1cc(Br)c(O)c(Br)c1 | – | inactive |
| O=C1c2c(O)ccc(O)c2C(=O)c2c(NCCNCCO)ccc(NCCNCCO)c21 | -0.382% [at 26.5 µM] | – |
| CCN(CC)CCSC(=O)C(c1ccccc1)c1ccccc1 | -0.136% [at 26.5 µM] | – |
| c1cc2c3c(c1)ccc1cccc(c13)C2 | 0.544% | – |
| CCCCCCCCCCCCCCCCCO | 0.0338% [at 11.8 µM] | – |
| CCc1cccc(CC)c1N(COC)C(=O)CS(=O)(=O)O | -0.231% | – |
| Cc1ccc(CCn2c3c(c4cc(Cl)ccc42)CN(C)CC3)cn1 | -0.14% [at 26.5 µM] | – |
| CN(C)c1ccc(N=NS(=O)(=O)O)cc1 | -0.482% | – |
| C=CC(=C)CC/C=C(\C)CCC=C(C)C | 0.335% [at 11.8 µM] | – |
| CCc1cccc(CC)c1NC(=O)C(=O)O | 0.749% | – |
| CC1=C(/C=C/C(C)=C/C=C/C(C)=C\C=O)C(C)(C)CCC1 | -0.0543% | – |
| Cn1cnc2ncnc(N)c21 | -0.256% [at 26.5 µM] | – |
| Cc1cccc(C)c1NC(=O)CN1CCN(CCCC(c2ccc(F)cc2)c2ccc(F)cc2)CC1 | -1.05% [at 26.5 µM] | – |

| Compound | activation | Potency |
| --- | --- | --- |
| c1cc[nH]c1 | 1.08% | – |
| O=Cc1ccc(F)cc1 | 0.0734% | – |
| COC(=O)NCCC[Si](OC)(OC)OC | 0.0558% | – |
| C[C@]12CC[C@H]3C(=CCc4cc(O)ccc43)[C@@H]1CCC2=O | 2.19% | – |
| Nc1cc(Cl)c([N+](=O)[O-])cc1O | 0.033% | – |
| C/C=C/CO | -0.0703% | – |
| O=C=NCc1cccc(CN=C=O)c1 | -0.119% [at 11.8 µM] | – |
| CCOCOCC | 0.0131% | – |
| c1ccc(Nc2cccc3ccccc23)cc1 | – | inactive |
| COC(=O)CC(C)CCC=C(C)C (stereo not given) | -0.353% | – |
| CCOC(=O)[C@@](C)(N)Cc1ccc(O)c(O)c1 | -1.19% [at 26.5 µM] | – |
| Cc1ccc(O)cn1 | -0.126% | – |
| CC(C)OC(=O)c1cc(C(=O)OC(C)C)cc([N+](=O)[O-])c1 | 1.2% | – |
| Clc1nc2ccccc2s1 | -0.0573% | – |
| Clc1ccc(C(Cn2ccnc2)OCc2ccsc2Cl)c(Cl)c1 (stereo not given) | 7.14% [at 26.5 µM] | – |
| CCCCCCCOC(=O)c1ccccc1C(=O)OCCCCCCC | 0.0984% | – |
| CN(C)CCOC(c1ccccc1)c1ccccc1 (tested in a mixture with another compound) | 1.31% | – |
| CC(C)(C)c1cc(/C=C2\SC(=N)NC2=O)cc(C(C)(C)C)c1O | 7.72% | – |
| O=C1NCN(c2ccccc2)C12CCN(CCCC(c1ccc(F)cc1)c1ccc(F)cc1)CC2 | 0.586% [at 26.5 µM] | – |
| CCC(=O)OCCc1ccccc1 | -0.137% | – |
